The values that follow come from PubChem BioAssay (NCATS).

In test [1] the target is Rap guanine nucleotide exchange factor 3 (Homo sapiens) (UniProt O95398). Kind of test: Confirmatory qHTS for agonist of cAMP-regulated guanine nucleotide exchange factor 3 (EPAC1) (AID 1645881). Also: nearly all actives have a fitted effect of over 75% in size. Also: potency is read from the fitted curve at half-maximal effect.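 As to activation: EPAC1 catalysed release of BODIPY-GDP from Rap1B seen as fluorescence loss; 100% = effect of cAMP agonist control.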
Test [2] deals with Rap guanine nucleotide exchange factor 4 (Homo sapiens) (UniProt Q8WZA2). The test can be described thus: Confirmatory qHTS for agonist of cAMP-regulated guanine nucleotide exchange factor 4 (EPAC2) (AID 1645884).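 Also: nucleotide exchange releases bodipy-GDP from Rap1 and this lowers its fluorescence; nearly all actives have a fitted effect of over 65% in size.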 Also: potency is read from the fitted curve at half-maximal effect. For orientation: qHTS replaces the single test concentration by a dilution series.
Test [3] has the same target. The test can be described thus: Confirmatory qHTS for antagonist of cAMP-regulated guanine nucleotide exchange factor 4 (EPAC2) (AID 1645885). Also: nearly all actives have a fitted effect of over 25% in size. Also: potency is read from the fitted curve at half-maximal effect.
For test [4], the target named is Rap guanine nucleotide exchange factor 3 (Homo sapiens) (UniProt O95398). The test can be described thus: Counterscreen qHTS for agonist of cAMP-regulated guanine nucleotide exchange factor 3 (EPAC1) (AID 1645889). Also: nearly all actives have a fitted effect of over 40% in size. Also: potency is read from the fitted curve at half-maximal effect. As to activation: % of control where 0% means no effect. An outline of the steps:
(§1)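 Rap1B–BODIPY-GDP (250 nM) with 50 uM GDP; compounds pin-transferred to 9.74 nM–152 uM final (activator) or from 7.32 nM upwards (inhibitor). Fluorescence Ex/Em 480/540 nm read at 5 and 30 min, then after adding cAMP or buffer, at room temperature.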
(The purpose of a counterscreen is to sort out artefacts and off-target activity.)

Test [5] has as its target Cytochrome P450 3A4 (Homo sapiens) (UniProt P08684). Kind of test: qHTS Assay for Inhibitors and Substrates of Cytochrome P450 3A4 (AID 884). Also: potency is read from the fitted curve at half-maximal effect; nearly all actives have a fitted effect of over 50% in size. An outline of the steps:
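20 nM human CYP3A4 with 25 uM Luciferin-PPXE (at KM) in 200 mM KPO4, preincubated 10 min with compound; NADPH regeneration started a 60 min RT reaction. Luciferin detected by luminescence, normalized to 57 uM ketoconazole as full inhibition.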

The target is the same in test [6]. Kind of test: qHTS Assay for Activators of Cytochrome P450 3A4 (AID 885). Also: nearly all actives have a fitted effect of over 65% in size. An outline of the steps:
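Human CYP3A4 (20 nM) with Luciferin-PPXE at 25 uM (its KM) in 200 mM KPO4; 10 min compound preincubation, then NADPH regeneration and 60 min reaction at RT. Luciferin read by luminescence; normalized to 57 uM ketoconazole full inhibition.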

Test [7] can be described thus: Confirmation and Secondary Assay for Modulators of Hemoglobin Beta Chain Splicing at IVS2 654 locus (AID 910).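 Also: HeLa cells stably carrying EGFP split by mutant beta-globin IVS2-654 intron; % of control where 0% means no effect.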 The procedure, abridged:
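HeLa cells stably expressing EGFP interrupted by β-globin IVS2-654 intron, seeded overnight in Opti-MEM/2% FCS, then treated 2 days at 37 °C. Restored splicing read as total peak GFP intensity per well by laser scanning cytometry (488 nm excitation, 500–520 nm emission); 500 nM antisense PNA as control.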

A short description of test [8]: Confirmation and Secondary Assay for Modulators of Hemoglobin Beta Chain Splicing at IVS2 705 locus (AID 930).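 Also: HeLa cells stably expressing the EGFP-705 splicing reporter; GFP fluorescence per well restored by corrected splicing of the IVS2-705 intron in EGFP; % of control where 0% means no effect.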 An outline of the steps:
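First, HeLa EGFP-705 cells are seeded at 500/well in Optimem with 2% FCS and left overnight. Next, compound or DMSO is added for 2 days. Finally wells are laser-scanned and total peak GFP intensity scored.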

Test [9] deals with Rap guanine nucleotide exchange factor 3 (Homo sapiens) (UniProt O95398). Kind of test: Counterscreen qHTS for antagonist of cAMP-regulated guanine nucleotide exchange factor 3 (EPAC1) (AID 1645888).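 Also: fluorescence loss as bound BODIPY-GDP is released from Rap1B; % of control where 0% means no effect.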 An outline of the steps: as §1
For test [10], the target named is Lysosomal acid glucosylceramidase (Homo sapiens) (UniProt P04062). Kind of test: Glucocerebrosidase-p2 (AID 348; in the data active = potency below about 10 µM; also: potency is read from the fitted curve at half-maximal effect). The settings on record: purified GBA, blue fluorogenic substrate, 40 min. The procedure, abridged: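 Compounds titrated from 0.6 nM upwards against 0.2 nM enzyme in pH 5.9 citric acid/KH2PO4, taurocholate, tween-20; blue fluorogenic substrate 80 uM, 40 min room temperature, stopped and read Ex 365/Em 440 for AC50.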

Test [11] in a line: AP1 Signaling Pathway (AID 357; active = well fitted curve in either direction with a large enough effect, not every such curve was filed as active;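 also: ME-180 reporter cells stimulated with EGF at its EC50 level; % is scaled to controls: 0 for no effect and ±100 for the full control effect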). The settings on record: ME-180 AP-1-bla reporter, EGF-induced, beta-lactamase ratio, 5 h; at 7.69 µM (top of the series) unless noted. An outline of the steps:
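Beta-lactamase reporter under AP-1 response element, ME-180 background. Stimulus: EC50 EGF. Compound exposure 5 h, 37 °C. Detection: CCF4, 2.5 h RT, 460/530 nm. Values: AC50 from titration.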

Test [12] addresses Cytochrome P450 1A2 (Homo sapiens) (UniProt P05177). Kind of test: p450-cyp1a2 (AID 410; calls by dose curve; also: potency is read from the fitted curve at half-maximal effect). An outline of the steps:
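Inhibition was calculated relative to 57 uM furafylline (full inhibition). The reaction used human CYP1A2 at 20nM with Luciferin-ME at its Km, 100uM, driven by an NADPH-regenerating system for 60 min at room temperature.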

A short description of test [13]: Stat Signaling Pathway (AID 446; active = well fitted curve in either direction with a large enough effect, not every such curve was filed as active;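 also: ME-180 cervical cancer cells given 40 pM IL-6 alongside compound; SIE-controlled beta-lactamase reporter measured as 460/530 nm FRET emission ratio; % is scaled to controls: 0 for no effect and ±100 for the full control effect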). The procedure, abridged: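 ME-180 cells carrying a SIE-driven beta-lactamase reporter are stimulated with 40 pM IL-6 for 5 h at 37C in the presence of compound. The 460/530 nm FRET substrate ratio is read after 2.5 h at RT. Data are normalised to 300 pM IL-6 and to 125 nM JAK inhibitor controls.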
Test [14] deals with Glucocorticoid receptor (Homo sapiens) (UniProt P04150). Kind of test: GR-GFP Redistribution (AID 450;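 active = compounds whose dose series gives a full or clear partial fitted curve of increased nuclear translocation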; also: potency is read from the fitted curve at half-maximal effect). The settings on record: U2OS GR-GFP nuclear translocation, laser cytometry, 2 h.
For test [15] the target is unchanged. Kind of test: GR-EFC Redistribution (AID 451; calls by dose curve; also: potency is read from the fitted curve at half-maximal effect). The settings on record: CHO-K1 GR-EFC translocation, beta-gal luminescence, 2 h. The procedure, abridged: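 CHO-K1 cells expressing nuclear EA and GR-ED fragments of b-gal; compounds titrated up to 46 uM final, 2 h at 37 C. GR nuclear translocation read as complemented b-gal luminescence after 1 h RT detection.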

The target of test [16] is Mitogen-activated protein kinase 10 (Mus musculus) (UniProt Q61831). The test can be described thus: JNK3 AlphaScreen Assay (AID 530; active = well fitted curve in either direction with a large enough effect, not every such curve was filed as active;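 also: kinase came from lysate of stimulated human HepG2 cells; signal reports phosphorylation of biotinylated GST-cJun 1-79 at Ser73 with 10 µM ATP; % is scaled to controls: 0 for no effect and ±100 for the full control effect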). An outline of the steps: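 qHTS format: compounds tested as titrations against IL-1beta/TNF-alpha-activated HepG2 lysate JNK3 with biotin-GST-cJun substrate and 10 uM ATP at room temperature. Loss of anti-phospho-cJun AlphaScreen signal indicates inhibition.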
On the technique in general: In Alpha technology, singlet oxygen from a donor bead excites a nearby acceptor bead.

Test [17] deals with 3',5'-cyclic-AMP phosphodiesterase 4B (Homo sapiens) (UniProt Q07343). Kind of test: qHTS Assay for Inhibitors of PDE-IV (AID 607; active = well fitted activation curve with a large enough effect in the main read-out, with a control signal flat, not every such curve was filed as active; also: % of control where 0% means no effect). The procedure, abridged: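 HEK293 ACTOne cells with CNG channel (1000/well), endogenous PDE4; membrane potential dye, compounds up to 22.9 uM final. Fluorescence Ex 535/Em 590; RO 20-1724 (100 uM final) as reference.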
Test [18] can be described thus: NFAT Signaling Pathway (AID 444; active = well fitted curve in either direction with a large enough effect, not every such curve was filed as active;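 also: carbachol stimulus at about its EC50 of 1 µM final; % is scaled to controls: 0 for no effect and ±100 for the full control effect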). The settings on record: Jurkat NFAT-bla M1, carbachol, beta-lactamase ratio, 5 h; at 7.69 µM (top of the series) unless noted. An outline of the steps: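 Jurkat cells with NFAT-driven β-lactamase reporter and co-expressed M1 receptor, stimulated with carbachol (final 1 uM, ~EC50), compound titration, 5 h at 37 °C. CCF4 loaded 1 h at RT; 460/530 nm ratio gave %activity and AC50.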

Test [19] has as its target Tumor susceptibility gene 101 protein (Homo sapiens) (UniProt Q99816). The test can be described thus: qHTS Assay for Iinhibitors of HIV-1 Budding by Blocking the Interaction of PTAP/TSG101: Hit Validation (AID 651600). Also: potency is read from the fitted curve at half-maximal effect; nearly all actives have a fitted effect of over 70% in size. The procedure, abridged: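 Measuring PTAP–Tsg101 interaction by FP: protein at 10 uM and fluorescent peptide at 50 nM (final), buffer 10 mM HEPES pH 7.5 with 0.15 M NaCl, 3 mM EDTA, 0.1 mM TCEP, 0.01% Tween 20; 20 min incubation, r.t.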

Values without a mark were called inactive. Records with an inconclusive call do not appear. Activity calls are given as the source filed them. Unless noted, calls follow the shape of the dose curve; as a rule, active = well fitted curve in the direction sought with a large enough effect; inconclusive = small, poorly fitted or top-dose-only effect, or another doubt; inactive = no such curve, though single readings can be large; an effect the other way counts as inactive or inconclusive.

Rap guanine nucleotide exchange factor 3 (Homo sapiens), sequence (O95398 whole entry, looked up): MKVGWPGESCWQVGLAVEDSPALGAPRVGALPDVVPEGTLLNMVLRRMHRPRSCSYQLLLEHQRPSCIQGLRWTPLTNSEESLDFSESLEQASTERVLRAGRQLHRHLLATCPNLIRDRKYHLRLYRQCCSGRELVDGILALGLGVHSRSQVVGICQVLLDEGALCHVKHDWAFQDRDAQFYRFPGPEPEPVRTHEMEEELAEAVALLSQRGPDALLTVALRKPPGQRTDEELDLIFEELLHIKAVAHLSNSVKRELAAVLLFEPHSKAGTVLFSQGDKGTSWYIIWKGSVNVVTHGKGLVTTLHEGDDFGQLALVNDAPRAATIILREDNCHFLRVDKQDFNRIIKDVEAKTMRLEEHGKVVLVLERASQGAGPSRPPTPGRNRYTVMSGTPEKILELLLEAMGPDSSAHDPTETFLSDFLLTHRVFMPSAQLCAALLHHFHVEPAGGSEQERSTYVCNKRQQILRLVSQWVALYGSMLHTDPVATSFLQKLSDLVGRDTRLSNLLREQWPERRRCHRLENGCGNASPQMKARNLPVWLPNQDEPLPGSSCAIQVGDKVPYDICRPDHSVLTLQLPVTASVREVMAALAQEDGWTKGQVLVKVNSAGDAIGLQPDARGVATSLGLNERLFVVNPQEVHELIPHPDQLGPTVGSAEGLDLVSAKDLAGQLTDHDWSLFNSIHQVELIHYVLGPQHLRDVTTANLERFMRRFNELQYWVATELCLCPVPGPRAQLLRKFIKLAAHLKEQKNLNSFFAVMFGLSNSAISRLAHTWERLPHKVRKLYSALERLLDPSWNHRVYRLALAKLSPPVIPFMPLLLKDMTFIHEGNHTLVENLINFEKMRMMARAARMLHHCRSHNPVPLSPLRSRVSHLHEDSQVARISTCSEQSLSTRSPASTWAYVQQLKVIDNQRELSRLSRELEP
Rap guanine nucleotide exchange factor 4 (Homo sapiens), sequence (Q8WZA2 whole entry, looked up): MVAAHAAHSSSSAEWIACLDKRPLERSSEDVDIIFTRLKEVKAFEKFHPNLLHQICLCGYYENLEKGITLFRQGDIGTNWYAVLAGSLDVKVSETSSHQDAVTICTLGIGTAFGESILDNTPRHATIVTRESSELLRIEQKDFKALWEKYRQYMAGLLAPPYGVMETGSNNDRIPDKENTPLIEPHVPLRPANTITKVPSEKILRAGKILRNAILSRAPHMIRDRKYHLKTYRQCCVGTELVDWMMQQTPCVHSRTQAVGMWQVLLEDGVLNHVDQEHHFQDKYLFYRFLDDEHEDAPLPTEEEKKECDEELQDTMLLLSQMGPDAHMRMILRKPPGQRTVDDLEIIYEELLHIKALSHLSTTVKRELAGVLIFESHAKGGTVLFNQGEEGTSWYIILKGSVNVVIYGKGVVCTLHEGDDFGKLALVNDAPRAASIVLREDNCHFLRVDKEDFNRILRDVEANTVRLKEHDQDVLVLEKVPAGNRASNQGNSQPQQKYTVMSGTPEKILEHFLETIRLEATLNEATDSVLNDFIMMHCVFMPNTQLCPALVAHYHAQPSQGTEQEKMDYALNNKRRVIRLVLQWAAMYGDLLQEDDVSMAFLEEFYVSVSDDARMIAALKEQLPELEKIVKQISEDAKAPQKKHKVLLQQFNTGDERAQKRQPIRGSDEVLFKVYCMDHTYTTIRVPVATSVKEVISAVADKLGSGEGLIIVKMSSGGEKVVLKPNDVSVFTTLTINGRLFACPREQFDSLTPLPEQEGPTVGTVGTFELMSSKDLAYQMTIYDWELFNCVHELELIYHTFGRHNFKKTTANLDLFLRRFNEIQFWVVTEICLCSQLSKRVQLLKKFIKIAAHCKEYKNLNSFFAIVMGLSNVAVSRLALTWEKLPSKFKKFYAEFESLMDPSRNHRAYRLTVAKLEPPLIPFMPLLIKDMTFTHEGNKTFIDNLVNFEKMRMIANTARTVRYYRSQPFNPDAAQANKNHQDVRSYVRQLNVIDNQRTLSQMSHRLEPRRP
Cytochrome P450 3A4 (Homo sapiens), sequence (P08684 whole entry, looked up): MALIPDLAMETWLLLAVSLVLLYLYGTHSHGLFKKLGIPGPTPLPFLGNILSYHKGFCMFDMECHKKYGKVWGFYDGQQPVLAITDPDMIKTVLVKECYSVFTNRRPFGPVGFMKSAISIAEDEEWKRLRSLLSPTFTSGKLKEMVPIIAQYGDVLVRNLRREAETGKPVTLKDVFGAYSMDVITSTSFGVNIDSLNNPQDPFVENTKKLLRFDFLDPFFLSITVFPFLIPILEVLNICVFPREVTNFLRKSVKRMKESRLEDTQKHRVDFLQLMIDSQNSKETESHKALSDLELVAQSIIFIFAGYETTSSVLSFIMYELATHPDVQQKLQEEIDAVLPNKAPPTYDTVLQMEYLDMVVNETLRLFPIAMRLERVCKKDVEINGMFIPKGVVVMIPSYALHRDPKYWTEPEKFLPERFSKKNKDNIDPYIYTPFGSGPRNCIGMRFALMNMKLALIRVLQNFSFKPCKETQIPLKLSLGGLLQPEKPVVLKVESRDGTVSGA
Glucocorticoid receptor (Homo sapiens), sequence (P04150 whole entry, looked up, the tested form may be a part): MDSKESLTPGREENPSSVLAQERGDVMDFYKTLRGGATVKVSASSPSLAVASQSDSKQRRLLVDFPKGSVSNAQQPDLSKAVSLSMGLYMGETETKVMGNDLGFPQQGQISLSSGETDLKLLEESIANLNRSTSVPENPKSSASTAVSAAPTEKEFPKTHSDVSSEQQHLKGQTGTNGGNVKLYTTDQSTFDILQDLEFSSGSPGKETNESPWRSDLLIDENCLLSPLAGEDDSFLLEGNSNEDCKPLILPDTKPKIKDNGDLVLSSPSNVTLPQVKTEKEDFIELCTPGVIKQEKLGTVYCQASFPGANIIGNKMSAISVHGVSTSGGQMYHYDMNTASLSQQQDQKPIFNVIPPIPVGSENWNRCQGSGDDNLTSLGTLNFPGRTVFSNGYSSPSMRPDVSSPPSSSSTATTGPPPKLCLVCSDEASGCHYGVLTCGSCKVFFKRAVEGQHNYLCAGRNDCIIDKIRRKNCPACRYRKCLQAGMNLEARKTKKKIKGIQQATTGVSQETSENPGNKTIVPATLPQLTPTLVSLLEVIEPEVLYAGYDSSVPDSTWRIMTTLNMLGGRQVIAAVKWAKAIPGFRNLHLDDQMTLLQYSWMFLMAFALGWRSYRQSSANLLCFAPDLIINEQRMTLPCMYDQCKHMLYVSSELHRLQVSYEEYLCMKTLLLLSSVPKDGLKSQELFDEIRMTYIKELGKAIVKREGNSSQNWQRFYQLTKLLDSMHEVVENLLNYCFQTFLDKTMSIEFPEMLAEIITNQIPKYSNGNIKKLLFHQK
Cytochrome P450 1A2 (Homo sapiens), sequence (P05177 whole entry, looked up): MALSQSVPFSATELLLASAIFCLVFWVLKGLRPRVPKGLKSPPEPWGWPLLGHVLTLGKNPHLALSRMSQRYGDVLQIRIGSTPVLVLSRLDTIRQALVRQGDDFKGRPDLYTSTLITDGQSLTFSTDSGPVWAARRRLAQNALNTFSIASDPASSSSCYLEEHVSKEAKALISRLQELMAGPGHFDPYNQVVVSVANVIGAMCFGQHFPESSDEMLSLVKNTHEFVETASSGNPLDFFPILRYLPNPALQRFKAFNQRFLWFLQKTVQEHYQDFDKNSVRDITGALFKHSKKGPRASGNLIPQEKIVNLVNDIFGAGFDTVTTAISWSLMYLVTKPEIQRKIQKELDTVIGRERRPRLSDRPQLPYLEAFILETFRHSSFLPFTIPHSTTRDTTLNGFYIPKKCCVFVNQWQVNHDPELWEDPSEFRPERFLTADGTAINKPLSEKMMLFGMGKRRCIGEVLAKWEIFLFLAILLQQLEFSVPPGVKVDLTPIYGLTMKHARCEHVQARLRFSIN
Lysosomal acid glucosylceramidase (Homo sapiens), sequence (P04062 whole entry, looked up): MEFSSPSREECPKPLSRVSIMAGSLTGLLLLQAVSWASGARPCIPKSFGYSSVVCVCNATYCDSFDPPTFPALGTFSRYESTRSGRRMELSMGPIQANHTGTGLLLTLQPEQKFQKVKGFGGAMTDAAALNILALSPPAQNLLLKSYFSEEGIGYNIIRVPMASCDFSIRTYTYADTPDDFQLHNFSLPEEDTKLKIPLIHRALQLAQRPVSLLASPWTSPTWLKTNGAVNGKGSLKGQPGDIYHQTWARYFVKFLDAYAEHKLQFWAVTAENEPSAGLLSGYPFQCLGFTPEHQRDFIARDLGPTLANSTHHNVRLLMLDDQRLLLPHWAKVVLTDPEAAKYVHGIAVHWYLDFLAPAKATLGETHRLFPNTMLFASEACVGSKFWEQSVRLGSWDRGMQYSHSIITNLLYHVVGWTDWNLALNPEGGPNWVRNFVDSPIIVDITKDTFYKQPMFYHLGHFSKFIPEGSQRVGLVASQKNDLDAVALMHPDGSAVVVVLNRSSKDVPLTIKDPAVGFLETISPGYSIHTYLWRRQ
Tumor susceptibility gene 101 protein (Homo sapiens), sequence (Q99816 whole entry, looked up): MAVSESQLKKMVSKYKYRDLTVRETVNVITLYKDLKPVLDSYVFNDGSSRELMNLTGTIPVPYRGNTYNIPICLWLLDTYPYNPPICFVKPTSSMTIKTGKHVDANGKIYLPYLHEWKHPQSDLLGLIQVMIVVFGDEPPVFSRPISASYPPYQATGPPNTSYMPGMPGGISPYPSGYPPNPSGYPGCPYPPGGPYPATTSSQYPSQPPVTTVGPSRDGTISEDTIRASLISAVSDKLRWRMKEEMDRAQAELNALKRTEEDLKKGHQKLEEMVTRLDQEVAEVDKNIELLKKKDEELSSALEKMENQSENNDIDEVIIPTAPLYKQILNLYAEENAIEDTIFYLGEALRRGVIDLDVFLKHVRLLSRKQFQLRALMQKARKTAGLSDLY

For the molecule `Cc1oc2ccc(O)c(CN(C)Cc3ccccc3)c2c1C(=O)Nc1cccc(C(F)(F)F)c1`, the Potency entry in test [1], in test [2], in [3] and in test [4] was “inactive” throughout.
`CC(C)(C)c1ccc(C(=O)N2CCCC(c3nc4c(nnn4Cc4cccc(F)c4)c(=O)[nH]3)C2)cc1` (centres undefined): the Potency result in test [1], in test [2] and in [4] was “inactive” throughout. In addition, the outcome in test [3] was “inactive [at 12.7 µM]”.
`O=S(=O)(c1ccc2nc(-c3ccco3)c(-c3ccco3)nc2c1)N1CCOCC1`: the Potency entry in test [1] and in [3] was “inactive” in each case. The activation is 6.85% [at 17.1 µM, percent relative to cAMP agonist control] in test [2] and 21.3% [at 30.8 µM] in test [4].
Turning to `O=c1c(O)c(-c2ccccc2)oc2ccc3occc3c12`, the values for the Potency in test [5] and in test [3] were 3.16 µM (active) and 5.55 µM (active), respectively. In test [6], the call was inactive. Also, the Potency result in test [7], in test [8], in test [1] and in test [2] was “inactive” each time.
Take `O=C(CN1C(=O)/C(=C2/SC(=S)N(CCS(=O)(=O)O)C2=O)c2ccccc21)Nc1cccc(Br)c1`: the Potency result in test [1], in test [2] and in test [9] was “inactive” in each case.
For `CC1CN(C(=O)c2ccc(-c3cccc(C(F)(F)F)c3)o2)CC(C)O1` (centres undefined), the Potency result in [1] and in [3] was “inactive” in each case. Besides, the activation in test [2] was 6.74% [at 17.1 µM, percent relative to cAMP agonist control]; in test [4], 1.55% [at 30.8 µM].
For `Cc1cc(C)nc(SCC(=O)c2ccc(C)c(C)c2)n1`, the Potency entry in test [1], in test [2] and in test [4] was “inactive” in each case. Besides, the Potency in test [3] is 13.5 µM (active).
As to `CCc1ccc2c(c1)NC(=O)C2(C)Cc1ccc(C(F)(F)F)o1` (centres undefined), the Potency result in test [1], in [2], in [3] and in test [4] was “inactive” each time.
With `Cc1cc2c(C)nc(N/N=C/c3ccc(F)cc3)nc2o1`, the Potency entry in [1], in test [2] and in test [9] was “inactive” in each case.
`Cc1cccc(Cn2c(=O)oc3ccc(C)cc32)c1`: the Potency result in test [1] and in test [3] was “inactive” in each case. For the same molecule, the activation in [2] was 1.77% [at 17.1 µM, percent relative to cAMP agonist control]; in test [4] it was 19.6% [at 30.8 µM].
As to `CC1Sc2ccc(C#N)cc2N(Cc2cccc(C(F)(F)F)c2)C1=O` (centres undefined), the Potency entry in test [1], in test [2], in [3] and in test [4] was “inactive” throughout.
Consider `CCOc1ccc2nc3cc(N=Nc4ccc(N)nc4N)ccc3c(N)c2c1`, for which the Potency in test [10] was more than 11.4 µM; in test [12], 0.794 µM (active); in test [14], more than 46 µM; in test [15] it was more than 9.22 µM. The activity change, negative = inhibition in test [11] was 4.95%; in test [16], -7.05% [at 11.4 µM]. For the same molecule, in test [13], the call was inactive. Further, the Potency entry in [17], in test [1] and in [3] was “inactive” each time. In [2], the activation was 2.08% [at 17.1 µM, percent relative to cAMP agonist control].
`COc1cc(/C=C2/SC(=S)N(CC(=O)O)C2=O)ccc1OC(=O)c1cccs1`: the Potency entry in [1], in test [2], in test [3] and in test [4] was “inactive” throughout.
Consider `COc1ccc(C)cc1NC(=O)c1ccc2c(SCC(=O)O)c3c(nc2c1)CCCC3`, for which the Potency entry in test [1], in test [2] and in test [9] was “inactive” in each case.
As to `CCOc1ccc2oc(C(=O)N(C)CC(=O)Nc3ccc(OCC)c(OCC)c3)c(C)c2c1`, the Potency entry in test [1], in [2], in test [3] and in test [4] was “inactive” in each case.
As to `Cc1cc(Cl)ccc1Oc1ccccc1C(=O)CC#N`, the Potency entry in [1], in test [2] and in [9] was “inactive” in each case.
Take `CCc1nc2ccc(C(=O)Nc3ccc(NC(C)=O)cc3)cn2c1N(C)CCC(C)C`: the Potency result in test [1], in test [2], in test [3] and in test [4] was “inactive” each time.
In the case of `CCCCn1c(N)c(N(CCOC)C(=O)c2ccc(-c3ccc(C(C)=O)cc3)o2)c(=O)[nH]c1=O`, the Potency entry in test [1], in test [2] and in [9] was “inactive” throughout.
In the case of `CN(C)c1ncc2ncc(=O)n(Cc3cccs3)c2n1`, the activity change, negative = inhibition in [11] is -12.8%; in test [18], -18.4%. The Potency is 1.58 µM (active) in [12], more than 9.22 µM in [14], more than 46 µM in test [15] and 39.3 µM (active) in test [3]. For the same molecule, the outcome in test [13] and in test [6] was inactive. For the same molecule, the Potency entry in test [16], in [1] and in test [2] was “inactive” each time.
Consider `CC(C)CCOP(=O)(c1ccc(N(C)C)cc1)C(O)c1c(Cl)cccc1Cl` (centres undefined), for which the Potency entry in test [1] and in test [3] was “inactive” throughout. Further, the activation is 13.3% [at 17.1 µM, percent relative to cAMP agonist control] in test [2] and 2.73% [at 30.8 µM] in test [4].
Regarding `Cc1ccc(N=Cc2cc3c(cc2[N+](=O)[O-])OCO3)cc1[N+](=O)[O-]`, the Potency result in test [1] and in test [3] was “inactive” each time. In addition, the activation was -8.35% [at 17.1 µM, percent relative to cAMP agonist control] in test [2] and -2.33% [at 30.8 µM] in [4].
With `CCNc1ccc2noc3c2c1C(=O)c1ccccc1-3`, the Potency is 3.26 µM (active) in test [19]; 100 µM (active) in [1]; 100 µM (active) in test [2]; 16.9 µM (active) in [3]; 22.4 µM (active) in test [4].
In the case of `Cc1ccc(/C=N/Nc2cc(C)nc(NCc3ccccc3)n2)cc1`, the Potency result in test [1], in test [2] and in [9] was “inactive” throughout.
